AMA1 RON2 block – qHTS for Inhibitors of AMA1-RON; Towards Development of Antimalarial Drug Lead: Primary Screen; Plasmodium falciparum AMA1 (3D7) - RON2 peptide interaction; AlphaScreen AMA1-biotinylated RON2 peptide binding; Potency, µM (doses to about 58.2 µM), for the others: at the top dose activity change, negative = inhibition, hits mostly inhibitors; AID 720542, 2013; 360,000 tested, 0.2% active;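 further: potency means the concentration at half of the fitted maximal effect; 0% = vehicle wells and -100% = peptide control; nearly all actives have a fitted effect of over 45% in size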
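AMA1 (3D7) with his tag at 25 nM final met compounds first, then biotinylated RON2 peptide at 25 nM; detection used donor plus acceptor beads, 10 µg/mL apiece, read by AlphaScreen after 30 min at room temperature.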
TbPYK inhibitor – qHTS of Trypanosoma Brucei Inhibitors; 410,000 tested, 0.12% active; AID 624173, 2012; Potency, µM (top dose mostly 76.8 µM), for the others: top-dose activity, negative = inhibition, usual class: inhibitors; TbPYK enzyme, Kinase-Glo Plus ATP luminescence, 45 min; pyruvate kinase (Trypanosoma brucei), Q57TT1; further: potency means the concentration at half of the fitted maximal effect; on the % scale 0 is the no-effect control and ±100 the full control effect; nearly all actives have a fitted effect of over 50% in size
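T. brucei PYK with substrate was exposed to pin-transferred compounds across a concentration series, then started with 130 uM ADP (final). After 45 min at room temperature, Kinase-Glo Plus luminescence was read, normalized and curve-fitted.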
SARS PLpro yeast-1 – qHTS of Yeast-based Assay for SARS-CoV PLP | S. cerevisiae expressing SARS-CoV PLpro, growth rescue | Potency, µM (series often up to 32.9 µM), inactives show top-dose activity, positive = growth rescue, usual class: activators | 330,000 tested, 0.19% active | AID 485353, 2010; calls by dose curve; further: potency means the concentration at half of the fitted maximal effect; 0% is about no effect; nearly all actives have a fitted effect of over 55% in size
RE007 growth inh – qHTS Assay for Inhibitors of the HIV-1 protein Vpr | AID 651644, 2012 | 360,000 tested, 0.21% active | S. pombe RE007 Vpr strain, BacTiter-Glo ATP luminescence, 24 h | Potency, µM (top dose mostly 92.2 µM), for the others: at the top dose activity change, negative = less growth, hits mostly inhibitors; active means well fitted falling curve with a large enough effect; inconclusive means small, poorly fitted or top-dose-only effect; inactive means no such curve, though single readings can be large or run the other way; further: potency means the concentration at half of the fitted maximal effect; on the % scale 0 is the no-effect control and ±100 the full control effect; nearly all actives have a fitted effect of over 50% in size
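Fission yeast strain RE007, carrying one chromosomally integrated HIV-1 vpr copy, was seeded at OD 0.01 in PMG+AL medium with 23 nL pinned compound. After 24 h at 30 °C and 99% humidity, viability was read by BacTiter-Glo luminescence.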
LmPK inhibitor – qHTS Assay for Inhibitors of Leishmania Mexicana Pyruvate Kinase (LmPK); purified LmPK, Kinase-Glo ATP luminescence, 1 h; Potency, µM (highest dose often 57.5 µM), without a hit: at the highest dose activity change, negative = inhibition, hits mostly inhibitors; 290,000 tested, 0.37% active; further: potency means the concentration at half of the fitted maximal effect; on the % scale 0 is the no-effect control and ±100 the full control effect
Target sequence (Q27686 whole entry, looked up): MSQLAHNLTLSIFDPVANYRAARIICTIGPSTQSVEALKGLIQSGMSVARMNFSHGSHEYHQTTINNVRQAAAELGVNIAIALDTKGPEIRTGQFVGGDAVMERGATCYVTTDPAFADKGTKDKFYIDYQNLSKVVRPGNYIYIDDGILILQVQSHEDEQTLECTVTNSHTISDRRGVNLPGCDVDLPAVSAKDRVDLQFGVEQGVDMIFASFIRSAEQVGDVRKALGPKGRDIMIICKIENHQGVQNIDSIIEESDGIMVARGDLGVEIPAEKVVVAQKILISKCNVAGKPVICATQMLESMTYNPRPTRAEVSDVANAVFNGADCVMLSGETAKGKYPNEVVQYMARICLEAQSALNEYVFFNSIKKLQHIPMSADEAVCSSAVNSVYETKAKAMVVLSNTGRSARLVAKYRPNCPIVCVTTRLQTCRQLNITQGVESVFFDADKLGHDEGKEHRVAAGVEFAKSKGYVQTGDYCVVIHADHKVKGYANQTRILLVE
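ATP generated from ADP (0.1 mM) and PEP (0.5 mM) by 0.1 nM LmPK over 1 h at room temperature (pH 7.2 imidazole buffer) was detected by coupled luciferase luminescence. Values were normalized to uninhibited and no-enzyme wells.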
SARS PLpro yeast-2 – qHTS of Yeast-based Assay for SARS-CoV PLP: Hit Validation; shares compounds with SARS PLpro yeast-1; yeast expressing SARS-CoV PLpro, growth phenotype rescue; calls only; 1,000 tested, 19% active; AID 652038, 2013; call rule not given here
An asterisk follows results filed as active; i = inactive; ? = inconclusive; . = no result shown; + = active, no number; [ ] = another dose, or the depositor's remark. A selection: hits, their analogues and other compounds. The true share with any hit is near 0.81%. Unless noted, the call rests on the fitted dose curve; in most records, active means well fitted curve in the direction sought with a large enough effect; inconclusive means small, poorly fitted or top-dose-only effect, or another doubt; inactive means no such curve, though single readings can be large; an effect the other way counts as inactive or inconclusive.

SMILES	AMA1 RON2 block	TbPYK inhibitor	SARS PLpro yeast-1	RE007 growth inh	LmPK inhibitor	SARS PLpro yeast-2
Cc1ccccc1OCCOC(=O)c1cc(S(=O)(=O)N2CCCCC2)ccc1N1CCOCC1	-28%	9%	10µM*	-27%	.	?
O=C(NNc1cc(Cl)ccc1Cl)c1cccs1	-21%	0%	-3%	184%	8%	.
Cc1[nH]n(-c2ccccc2)c(=O)c1C(C[N+](=O)[O-])c1ccc(F)cc1 (configuration not stated)	2%	0%	-12%	?	6%	.
CC1=C(C(=O)Nc2cccnc2)C(c2cccc(O)c2)n2nc(SCc3ccccc3)nc2N1 (configuration not stated)	.	1%	.	.	.	.
CCN(CC)c1cc2c(cc1F)c(=O)c(S(=O)(=O)c1cccc(C)c1)cn2C	.	0%	.	.	.	.
Cc1ccc(-c2noc(COc3ccc(Br)c(C)c3)n2)cc1	.	2%	.	.	.	.
COc1cccc(/C=N\NC(=O)Cn2nnc3ccccc32)c1O	62%	2%	0%	13%	1%	.
CC(C)C1Oc2ccccc2N(CC(=O)N(Cc2ccccn2)CC2CCCO2)C1=O (configuration not stated)	-5%	6%	1.8µM*	5%	2%	i
CCOC(=O)c1cc(NC(=O)N(C)C2CCCCC2)c(C)nc1C	-5%	-1%	0%	8%	0%	.
Nc1nc(N)c2cc([N+](=O)[O-])ccc2n1	23%	-3%	.	9%	.	.
CC(=O)O[C@H](C)OC(=O)[C@@H](C)c1ccc(-c2ccccc2)c(F)c1	.	-7%	.	.	.	.
COc1ccccc1NC(=O)Cn1cnc2c(oc3nc4c(cc32)CCCC4)c1=O	-11%	-2%	-2%	7%	9%	.
Cc1nn(C)cc1/C=N/NC(=S)Nc1ccc(Cl)cc1Cl	2%	-3%	?	-1%	5%	+
CCc1ccccc1NC(=O)CN1CCN(C(=O)c2ccc(OCc3cn4ccccc4n3)cc2)CC1	-2%	-3%	?	-13%	.	i
CC(=NCc1cccnc1)c1c(O)n(-c2ccccc2C)c(=O)[nH]c1=O	12%	0%	3.5µM*	-11%	1%	i
Cc1ccc(-c2cc3ncc(C(=O)c4cc([N+](=O)[O-])ccc4O)cn3n2)cc1	.	3%	.	.	.	.
N#Cc1c(-c2ccccc2)cc(-c2ccccc2)nc1SCC(O)CS(=O)(=O)Cc1ccc(Cl)cc1 (configuration not stated)	.	-7%	.	.	.	.
Cc1ccc(NC(=O)c2nc[nH]c2C(=O)NCCCCCCNC(=O)c2[nH]cnc2C(=O)Nc2ccc(C)cc2)cc1	116%	1%	13µM*	0%	.	i
COc1ccc(C(=O)COC(=O)C2CC3CCCC(C2)C3=O)cc1Br (configuration not stated)	-22%	-14%	?	4%	.	i
CC(=O)NCCC(=O)Nc1nc(-c2ccc3ccccc3c2)cs1	-6%	-1%	?	1%	0%	i
CCOC(=O)c1ccc(OCCN2C[C@H](O)[C@@H](O)[C@H](O)[C@H]2CO)cc1	.	4%	.	.	.	.
CCN(CC)c1ccc(/C=N/NC(=O)c2c(Cl)cnn2C)c(O)c1	31%	0%	?	?	0%	i
O=C1C(c2ccccc2)=C(N2CC2)c2ccccc21	28µM*	1%	?	?	0%	i
CCC(CC)C(=O)Nc1ccc(OCc2cc(=O)n3ccc(C)cc3n2)cc1	.	5%	.	.	.	.
O=C(Nc1cccc(Br)c1)c1cc2ccccc2o1	2%	-2%	-26%	?	?	.
SMILES	AMA1 RON2 block	TbPYK inhibitor	SARS PLpro yeast-1	RE007 growth inh	LmPK inhibitor	SARS PLpro yeast-2
O=C1c2ccccc2C(c2nc3ccccc3[nH]2)N1Cc1ccco1 (configuration not stated)	10%	-1%	.	4%	.	.
Cc1ccc(C2CC2C(=O)NNC(=S)Nc2cccc(C)c2)cc1 (configuration not stated)	51%	-5%	10µM*	13%	-2%	i
CC(C)Oc1ccc(CNC(=O)c2ccc(NC(=O)N3CCSc4ncccc43)cc2)cc1	.	-9%[15.4 µM]	.	.	.	.
CC1=CC(=C(c2ccc(N)cc2)c2ccc(N)cc2)C=CC1=N	.	-24%	.	.	.	.
CC(=Nc1ccccc1)C1=C(O)COC1=O	5%	4%	?	-7%	9%	i
CC(C)COc1ccc(-c2nn(-c3ccccc3)cc2C(=O)Nc2nccs2)cc1	43%	0%	?	12%	2%	+
O=C(N/N=C/c1ccccn1)c1ccc(Br)cc1	71%	-8%	?	?	-2%	?
COc1cccc(C(=O)CSc2nnc(-c3cc(OC)c(OC)c(OC)c3)o2)c1	-1%	-1%	?	-7%	5%	?
CC(=O)NC1[C@H](O)C[C@@](O)(C(=O)O)O[C@H]1[C@H](O)[C@H](O)CO (some centres not stated)	.	4%	.	.	.	.
Cc1ccc2c(=O)cc(C(=O)Nc3sc4c(c3C(=O)NCC3CCCO3)CCC4)oc2c1 (configuration not stated)	.	1%	.	.	.	.
NC(=O)c1sc2nc3c(c(-c4ccco4)c2c1N)CCCC3	0%	-10%	1%	20%	-1%	.
O=C(CCN1CCOCC1)NC1CCCN(Cc2ccccc2F)C1 (configuration not stated)	0%	0%	?	-10%	-4%	i
O=C(NN=Cc1ccc(O)cc1O)c1ccccc1NS(=O)(=O)c1cccs1	70%	0%	1.1µM*	6%	.	i
Cc1ccc(/C=C/C(=O)c2ccc(C)cc2)cc1	1%	-1%	-21%	1%	-8%	.
O=c1[nH]c(C2C3CC4CC(C3)CC2C4)nc2ccccc12 (configuration not stated)	0%	-2%	2.8µM*	-16%	-4%	i
COc1ccc(C(=O)CC(=O)C(=O)NCCc2cccc(C)c2)cc1	5%	0%	20µM*	-6%	1%	+
CCOc1ccc(CNC(=S)NCc2ccc(OCC)cc2)cc1	17%	-2%	13µM*	1%	-3%	+
COc1ccc(Cl)cc1-c1n[nH]c(=S)n1Cc1ccccc1	57%	?	0%	-9%	?	.
O=C(COC(=O)c1ccccc1C(=O)c1ccc(Cl)c([N+](=O)[O-])c1)NC1CCCCCC1	-7%	?	3.5µM*	4%	4%	+
Cc1c(N/N=C(\C#N)C(=O)c2ccccc2)c(=O)n(-c2ccccc2)n1C	-10%	-3%	?	-8%	4%	i

Compound activity from PubChem.
